The results in this text go back to PubChem BioAssay (NCI).

About 83,000 compounds went through this panel and 20% of them were active in at least one assay; those are over-represented in the sample as a whole.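 Cell lines were cultured in 96-well plates, exposed to a single compound concentration, and assessed for percent growth 48 hours later.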 Values without a mark were called inactive. Active and inactive are the calls of the source. The calls were made as follows: active = growth percent below 10; inactive = the rest.

Among the test systems are NCI-H23 lung; NCI-H226 lung; NCI-H322M lung; HOP-62 NSCLC; NCI-H460 lung; NCI-H522 lung; A549/ATCC NSCLC; 786-0 renal; COLO 205 colon; DU-145 prostate; K-562 leukemia; MALME-3M melanoma; MDA-MB-231 breast; RXF 393 renal; SF-268 CNS; SF-539 CNS; UACC-257 melanoma; M14 melanoma; HCT-15 colon; SF-295 CNS.
Common to all, as to test: NCI-60 one-dose screen, 48 h (100 = growth as untreated, 0 = no growth, -100 = all killed)
Settings in all cases: 10 µM unless noted

`CC(=O)Oc1ccc(C2OC(c3ccc4ccccc4c3OC(C)=O)=NN2C(C)=O)c(OC(C)=O)c1` (configuration not stated): the growth in the assay with NCI-H23 lung was 28.8%; in the assay with NCI-H226 lung it was 15.7%; in the assay on NCI-H322M lung it was 24.4%; in the assay with HOP-62 NSCLC, 14.7%; with NCI-H460 lung, 6.03% (active); with NCI-H522 lung, 4.49% (active). In addition, the growth with A549/ATCC NSCLC was 6.76% (active); in the assay on 786-0 renal, 5.71% (active); with COLO 205 colon it was 15.9%; with DU-145 prostate, 22.7%; with K-562 leukemia, 4.1% (active); in the assay with MALME-3M melanoma, 8.98% (active). Besides, the growth is 39.9% with MDA-MB-231 breast; 1.4% (active) in the assay with RXF 393 renal; 13.7% in the assay with SF-268 CNS; 13.9% with SF-539 CNS; -28.2% (active) in the assay with UACC-257 melanoma; 3.34% (active) in the assay with M14 melanoma. Besides, the growth in the assay with HCT-15 colon was 34.1%.
`CCCCCCCC1(C)NC(=O)NC1=O` (configuration not stated): the growth was 132% with NCI-H23 lung; 113% in the assay with NCI-H226 lung; 119% in the assay on NCI-H322M lung; 102% in the assay with HOP-62 NSCLC; 104% with NCI-H460 lung; 99.6% with NCI-H522 lung. Moreover, the growth was 122% in the assay with A549/ATCC NSCLC; 108% with 786-0 renal; 120% in the assay with COLO 205 colon; 115% in the assay on DU-145 prostate; 90.6% in the assay with K-562 leukemia; 126% with MALME-3M melanoma. Also, the growth was 116% in the assay with MDA-MB-231 breast; 106% with SF-268 CNS; 124% in the assay with SF-295 CNS; 97.6% in the assay with SF-539 CNS; 114% in the assay on UACC-257 melanoma; 106% with M14 melanoma.
As for `COc1ccc2c(c1)/C(=C\c1c[nH]c3ccc(F)cc13)C(=O)N2`, the growth is 81.4% in the assay with NCI-H23 lung; 92.6% in the assay with NCI-H226 lung; 75.9% with NCI-H322M lung; 88.8% in the assay on HOP-62 NSCLC; 87.7% in the assay with NCI-H460 lung; 80% with NCI-H522 lung. Also, the growth with A549/ATCC NSCLC is 70%; with 786-0 renal, 96.5%; with COLO 205 colon it was 103%; in the assay on DU-145 prostate, 84%; in the assay with K-562 leukemia, 62.5%; in the assay on MALME-3M melanoma, 120%. The growth in the assay on MDA-MB-231 breast was 106%; in the assay on RXF 393 renal, 95.4%; with SF-295 CNS, 100%; with SF-539 CNS, 91.8%; with UACC-257 melanoma, 108%; with M14 melanoma it was 105%. Besides, the growth in the assay on HCT-15 colon is 66%.
For `O=C(O)c1ccccc1C(=O)OC1CCCC2CCCC21` (configuration not stated), the growth in the assay with NCI-H23 lung is 95.1%; in the assay with NCI-H226 lung, 101%; in the assay on NCI-H322M lung, 115%; in the assay with HOP-62 NSCLC, 98.2%; with NCI-H460 lung, 112%; in the assay on NCI-H522 lung it was 107%. Besides, the growth with A549/ATCC NSCLC was 101%; in the assay with 786-0 renal, 116%; in the assay on COLO 205 colon, 117%; with DU-145 prostate, 103%; in the assay on K-562 leukemia, 102%; in the assay on MALME-3M melanoma it was 133%. The growth was 121% in the assay with MDA-MB-231 breast; 104% with RXF 393 renal; 106% in the assay with SF-268 CNS; 102% with SF-539 CNS; 105% in the assay with UACC-257 melanoma; 115% in the assay with M14 melanoma. Also, the growth in the assay with HCT-15 colon was 92.1%.
As to `O=C(Nc1ccncc1)C(=O)c1cn(S(=O)(=O)c2cccc(F)c2)c2ccccc12`, the growth in the assay with NCI-H23 lung was 34%; in the assay with NCI-H226 lung, 75.8%; in the assay on NCI-H322M lung, 101%; in the assay on HOP-62 NSCLC, 52.7%; in the assay with NCI-H460 lung, 65.4%; with NCI-H522 lung, -12.5% (active). In addition, the growth was 67.3% with A549/ATCC NSCLC; 61.7% in the assay on 786-0 renal; 106% in the assay on COLO 205 colon; 50% in the assay with DU-145 prostate; 23.9% in the assay with K-562 leukemia; 58.2% in the assay with MALME-3M melanoma. The growth was 67.4% in the assay with MDA-MB-231 breast; 59.9% with RXF 393 renal; 75.9% with SF-268 CNS; 27.3% in the assay with SF-539 CNS; 75.6% in the assay with UACC-257 melanoma; 26.8% in the assay with M14 melanoma. In addition, in the assay on HCT-15 colon, the growth is 25.3%.
Regarding `CC(C)(C)c1cc(O)c(O)c(C(C)(C)C)c1`, the growth is 48.4% with NCI-H23 lung; 75.6% with NCI-H226 lung; 63.5% in the assay with NCI-H322M lung; 64.7% with HOP-62 NSCLC; 14.7% in the assay on NCI-H460 lung; 0.232% (active) in the assay with NCI-H522 lung. Besides, the growth in the assay on A549/ATCC NSCLC is 20.9%; in the assay on 786-0 renal, 52.2%; in the assay with COLO 205 colon, 64.9%; with DU-145 prostate, 68.7%; in the assay on K-562 leukemia it was 3.38% (active); in the assay on MALME-3M melanoma, 67%. Also, the growth was 61.1% in the assay with MDA-MB-231 breast; 65% in the assay on RXF 393 renal; 53.2% in the assay with SF-268 CNS; 40.6% with SF-539 CNS; 80.5% in the assay with UACC-257 melanoma; 51.9% in the assay with M14 melanoma. Further, the growth in the assay with HCT-15 colon is 26.7%.
`CN(C)c1ccc2c(c1)/C(=N/O)c1ccccc1-2`: the growth is 89% in the assay with NCI-H23 lung; 91.8% in the assay on NCI-H226 lung; 113% in the assay with NCI-H322M lung; 92.2% with HOP-62 NSCLC; 97.2% with NCI-H460 lung; 89% with NCI-H522 lung. For the same compound, the growth in the assay on A549/ATCC NSCLC is 84.2%; in the assay with 786-0 renal, 104%; in the assay on COLO 205 colon it was 103%; in the assay with DU-145 prostate it was 105%; with K-562 leukemia, 29.7%; with MALME-3M melanoma, 87.9%. Moreover, the growth was 89.8% with MDA-MB-231 breast; 81% in the assay with RXF 393 renal; 78.3% with SF-268 CNS; 60% with SF-539 CNS; 81.6% in the assay on UACC-257 melanoma; 69.7% in the assay with M14 melanoma. Besides, in the assay on HCT-15 colon, the growth was 78.7%.
